# Experimental data taken from PubChem BioAssay (NCATS).
# Values joined by “and” are separate entries in the source; they are usually repeats but may differ in a detail not shown here. Equal values may be shown once. Results filed as inconclusive are left out. Entries that show only a call come without a potency. More than one record can exist for a structure, and the calls need not agree. Active and inactive are the calls of the source. Unless noted, calls follow the shape of the dose curve; as a rule, active = well fitted curve in the direction sought with a large enough effect; inconclusive = small, poorly fitted or top-dose-only effect, or another doubt; inactive = no such curve, though single readings can be large; an effect the other way counts as inactive or inconclusive.
# Tests used:
# [1] = molecular target: Cytochrome P450 3A4 (Homo sapiens) (UniProt P08684); test: qHTS Assay for Inhibitors and Substrates of Cytochrome P450 3A4 (AID 884); also: potency is read from the fitted curve at half-maximal effect; nearly all actives have a fitted effect of over 50% in size
# Outline: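 20 nM human CYP3A4 with 25 uM Luciferin-PPXE (at KM) in 200 mM KPO4, preincubated 10 min with compound; NADPH regeneration started a 60 min RT reaction. Luciferin detected by luminescence, normalized to 57 uM ketoconazole as full inhibition.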
# [2] = molecular target: Cytochrome P450 3A4 (Homo sapiens) (UniProt P08684); test: qHTS Assay for Activators of Cytochrome P450 3A4 (AID 885); also: nearly all actives have a fitted effect of over 65% in size
# Outline: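 Signal was normalized against complete inhibition by 57 uM ketoconazole. The reaction used 20nM CYP3A4 with 25uM Luciferin-PPXE, 10-min compound preincubation and a 60-min NADPH-supported step at RT.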
# [3] = molecular target: Cytochrome P450 1A2 (Homo sapiens) (UniProt P05177); test: p450-cyp1a2 (AID 410; calls by dose curve; also: potency is read from the fitted curve at half-maximal effect)
# Outline: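 Luminescent readout of luciferin formed from Luciferin-ME by human CYP1A2; data normalized against complete inhibition by 57 uM furafylline. Enzyme 20nM, substrate 100uM at Km, 100mM KPO4 buffer, 60 min reaction at room temperature.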
# [4] = molecular target: 3',5'-cyclic-AMP phosphodiesterase 4B (Homo sapiens) (UniProt Q07343); test: qHTS Assay for Inhibitors of PDE-IV (AID 607; active = well fitted activation curve with a large enough effect in the main read-out, with a control signal flat, not every such curve was filed as active)
# Outline: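 Cell-based read-out of cAMP via a modified cyclic nucleotide-gated channel and membrane potential dye (535/590 nm) in HEK293 cells expressing PDE4 endogenously. Compounds tested up to 22.9 uM final; 100 uM RO 20-1724 reference.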
# [5] = molecular target: Ubiquitin carboxyl-terminal hydrolase 1 (Homo sapiens) (UniProt O94782); test: Inhibitors of USP1/UAF1: Pilot qHTS (AID 504865);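 also: rhodamine fluorescence freed from ubiquitin-rhodamine substrate followed over time; top concentration of the series differs between compounds; nearly all actives have a fitted effect of over 35% in size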
# Outline: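 USP1/UAF1 complex (1nM) preincubated with compound 15 min at room temperature, then Ub-Rho substrate (150nM final) added. Fluorescence read kinetically at 480/540 nm, 6 reads every 60 seconds. Buffer: 50mM HEPES pH 7.8, 0.5mM EDTA, 0.1 mg/ml BSA, 1mM TCEP, 0.01% Tween-20.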
# [6] = Primary qHTS for inhibitors of nuclear receptor binding SET domain protein 2 (NSD2) in an isogenic RCH-ACV NSD2 p.E1099K mutant (9B) (AID 1645876); also: potency is read from the fitted curve at half-maximal effect; nearly all actives have a fitted effect of over 70% in size
# [7] = molecular target: Glutathione peroxidase 1 (Homo sapiens) (UniProt P07203); test: Primary qHTS Assay for Inhibitors of Recombinant Selenoprotein Glutathione Peroxidase 1 (GPX1) (AID 1845191); also: nearly all actives have a fitted effect of over 65% in size
# Outline: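 10 nM GPX1 + cpd, 30 min RT; start w/ 1 mM GSH, 0.5 mM cumene hydroperoxide, 0.5 mM NADPH, 100 nM GR, 0.01% BSA; buffer 50 mM Tris-HCl pH 7.5, 2 mM EDTA, 150 mM NaCl; Fl 340/450, 0 & 15 min.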
# [8] = AP1 Signaling Pathway (AID 357; active = well fitted curve in either direction with a large enough effect, not every such curve was filed as active;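 also: ME-180 reporter cells stimulated with EGF at its EC50 level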); conditions: ME-180 AP-1-bla reporter, EGF-induced, beta-lactamase ratio, 5 h; at 38 µM (top of the series)
# Outline: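 Titration-series screen for positive or negative modulators of EC50 EGF-induced signaling in ME-180 cells carrying an AP-1-driven beta-lactamase reporter. After 5 hours at 37 degrees Celsius, CCF4 460nm/530nm emission ratio gave %Activity; AC50 values derived.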
# [9] = NFAT Signaling Pathway (AID 444; active = well fitted curve in either direction with a large enough effect, not every such curve was filed as active;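 also: carbachol stimulus at about its EC50 of 1 µM final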); conditions: Jurkat NFAT-bla M1, carbachol, beta-lactamase ratio, 5 h; at 38 µM (top of the series)
# Outline: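 Read-out: CCF4 FRET ratio (460 nm/530 nm) after 1 h RT dye loading, used for %activity and AC50 from titration series. Cells: Jurkat NFAT-β-lactamase/M1 line, treated with compound plus 1 uM carbachol for 5 h, 37 °C.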
# [10] = Stat Signaling Pathway (AID 446; active = well fitted curve in either direction with a large enough effect, not every such curve was filed as active;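 also: ME-180 cervical cancer cells given 40 pM IL-6 alongside compound; SIE-controlled beta-lactamase reporter measured as 460/530 nm FRET emission ratio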); conditions: ME-180 SIE beta-lactamase reporter, IL-6 stimulated, 5 h; at 38 µM (top of the series)
# Outline: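 Reporter line: ME-180 cervical carcinoma, SIE-beta-lactamase. Treatment: compound with 40 pM IL-6, 5 hrs, 37 C, in low-serum OPTI-MEM with 10 mM HEPES pH 7.3. Detection: 460/530 nm fluorescence.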
# [11] = molecular target: Guanine nucleotide-binding protein G(i) subunit alpha-1 (Homo sapiens) (UniProt P63096); test: qHTS Assay for Inhibitors of RGS12 GoLoco Motif Activity (Green Fluorophore) (AID 879);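 also: negative values mean loss of peptide binding seen as reduced polarization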
# Outline: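 Fluorescence polarization assay: 50 nM Gαi1 with 10 nM FITC-labeled RGS12 GoLoco peptide in 10 mM Tris pH 7.5, 150 mM NaCl, 0.1 mM GDP, 0.05% NP40, 10 min at room temperature with compound.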
# [12] = molecular target: Cytochrome P450 2D6 (Homo sapiens) (UniProt P10635); test: qHTS Assay for Inhibitors and Substrates of Cytochrome P450 2D6 (AID 891);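 also: luciferin methyl ether substrate demethylated by CYP2D6 with NADPH regeneration; nearly all actives have a fitted effect of over 60% in size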
# Outline: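 Human CYP2D6 (5 nM) with 30 uM Luciferin-ME EGE (at Km) in 100 mM KPO4, compound preincubated 10 min, then NADPH regeneration system for 60 min at room temperature. Luciferin read by luminescence; normalized to 1.43 uM quinidine.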
# [13] = molecular target: Cytochrome P450 2C19 (Homo sapiens) (UniProt P33261); test: qHTS Assay for Inhibitors and Substrates of Cytochrome P450 2C19 (AID 899); also: nearly all actives have a fitted effect of over 60% in size; also: potency is read from the fitted curve at half-maximal effect
# Outline: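 Reactions contain 5nM enzyme, 10uM Luciferin-H EGE (KM) and 50mM KPO4; compound preincubates 10 min at 37C, NADPH regeneration starts turnover for 60 min. Luminescence after detection reagent gives activity.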
# [14] = qHTS Assay for Identification of Small Molecule Agonists for Thrombopoietin (TPO) Signaling Pathway (AID 917)
# Outline: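 Murine Ba/F3 cells stably expressing human TPO receptor and a Glycoprotein IIb promoter–luciferase reporter were IL-3-starved overnight, then treated with compounds plus TPO (26 pM final, its EC50) for 24 hrs at 37 C; luminescence was read.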
# [15] = molecular target: Pyruvate kinase PKM (Homo sapiens) (UniProt P14618); test: qHTS Assay for Activators of Human Muscle Pyruvate Kinase (AID 954; active = well fitted curve in the direction sought with a large enough effect, not every such curve was filed as active)
# Outline: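 Human PKM2 activity is measured as ATP generation, detected by luciferase-coupled luminescence. The enzyme (0.1 nM) acts on 0.5 mM PEP and 0.1 mM ADP for 1 h at ambient temperature; data are normalized to uninhibited and full-inhibition wells.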
# [16] = molecular target: Alpha-galactosidase A (Homo sapiens) (UniProt P06280); test: Counterscreen for Glucocerebrosidase Inhibitors: qHTS Assay for Human alpha-Galactosidase at pH 4.5 (AID 992)
# Outline: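 Quantitative HTS: compounds tested from 0.7 nM up to 77 uM against 2 nM enzyme with 80 uM 4-MU alpha-D-galactopyranoside. The 20 min room-temperature reaction is stopped with 1M NaOH/1M glycine, pH 10.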
# [17] = molecular target: alpha-glucosidase (Oryza sativa, rice) (UniProt Q653V4); test: Counterscreen for Glucocerebrosidase Inhibitors: qHTS Assay for Rice alpha-Glucosidase at pH 5.0 (AID 997)
# Outline: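 Rice alpha-glucosidase (4 nM final) with 400 uM 4-methylumbelliferyl-alpha-D-glucopyranoside in citrate buffer pH 5.0, 20 min at room temperature, stopped at pH 10; fluorescence 365/440 nm, compounds 0.7 nM–77 uM, AC50 from Hill fits.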
# Sequence of 3',5'-cyclic-AMP phosphodiesterase 4B (Homo sapiens) (Q07343 whole entry, looked up): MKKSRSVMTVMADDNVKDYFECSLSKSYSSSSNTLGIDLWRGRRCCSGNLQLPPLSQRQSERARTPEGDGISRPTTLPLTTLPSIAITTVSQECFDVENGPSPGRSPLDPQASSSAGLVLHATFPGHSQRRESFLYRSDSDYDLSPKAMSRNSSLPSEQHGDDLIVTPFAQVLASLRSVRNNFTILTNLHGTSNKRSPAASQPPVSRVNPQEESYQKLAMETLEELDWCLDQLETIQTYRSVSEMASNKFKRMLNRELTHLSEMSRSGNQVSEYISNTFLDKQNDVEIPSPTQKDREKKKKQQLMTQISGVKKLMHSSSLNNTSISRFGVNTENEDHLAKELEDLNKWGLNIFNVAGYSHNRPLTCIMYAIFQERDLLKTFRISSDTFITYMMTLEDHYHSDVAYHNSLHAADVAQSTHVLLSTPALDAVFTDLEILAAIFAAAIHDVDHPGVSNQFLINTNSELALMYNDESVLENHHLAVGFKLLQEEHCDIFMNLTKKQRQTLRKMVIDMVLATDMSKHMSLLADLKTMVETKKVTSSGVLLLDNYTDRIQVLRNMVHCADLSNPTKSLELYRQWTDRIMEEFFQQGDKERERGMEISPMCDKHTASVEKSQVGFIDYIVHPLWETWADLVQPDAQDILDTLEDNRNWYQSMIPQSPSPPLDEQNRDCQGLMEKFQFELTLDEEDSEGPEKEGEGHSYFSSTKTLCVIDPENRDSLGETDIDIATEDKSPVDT
# Sequence of Cytochrome P450 1A2 (Homo sapiens) (P05177 whole entry, looked up): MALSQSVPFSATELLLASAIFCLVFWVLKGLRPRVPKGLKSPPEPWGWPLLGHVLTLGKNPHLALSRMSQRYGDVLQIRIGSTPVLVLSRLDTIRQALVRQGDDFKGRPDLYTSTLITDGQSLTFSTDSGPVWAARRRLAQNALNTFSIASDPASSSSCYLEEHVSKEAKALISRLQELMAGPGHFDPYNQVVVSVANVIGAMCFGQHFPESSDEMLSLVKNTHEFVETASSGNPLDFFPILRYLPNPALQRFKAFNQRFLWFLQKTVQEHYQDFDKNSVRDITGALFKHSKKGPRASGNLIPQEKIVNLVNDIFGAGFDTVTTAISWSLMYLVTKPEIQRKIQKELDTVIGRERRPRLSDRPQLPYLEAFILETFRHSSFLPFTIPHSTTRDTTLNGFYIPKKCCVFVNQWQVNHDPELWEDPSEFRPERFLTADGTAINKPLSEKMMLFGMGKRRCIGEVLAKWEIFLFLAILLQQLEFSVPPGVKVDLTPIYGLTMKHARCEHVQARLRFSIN
# Sequence of Ubiquitin carboxyl-terminal hydrolase 1 (Homo sapiens) (O94782 whole entry, looked up): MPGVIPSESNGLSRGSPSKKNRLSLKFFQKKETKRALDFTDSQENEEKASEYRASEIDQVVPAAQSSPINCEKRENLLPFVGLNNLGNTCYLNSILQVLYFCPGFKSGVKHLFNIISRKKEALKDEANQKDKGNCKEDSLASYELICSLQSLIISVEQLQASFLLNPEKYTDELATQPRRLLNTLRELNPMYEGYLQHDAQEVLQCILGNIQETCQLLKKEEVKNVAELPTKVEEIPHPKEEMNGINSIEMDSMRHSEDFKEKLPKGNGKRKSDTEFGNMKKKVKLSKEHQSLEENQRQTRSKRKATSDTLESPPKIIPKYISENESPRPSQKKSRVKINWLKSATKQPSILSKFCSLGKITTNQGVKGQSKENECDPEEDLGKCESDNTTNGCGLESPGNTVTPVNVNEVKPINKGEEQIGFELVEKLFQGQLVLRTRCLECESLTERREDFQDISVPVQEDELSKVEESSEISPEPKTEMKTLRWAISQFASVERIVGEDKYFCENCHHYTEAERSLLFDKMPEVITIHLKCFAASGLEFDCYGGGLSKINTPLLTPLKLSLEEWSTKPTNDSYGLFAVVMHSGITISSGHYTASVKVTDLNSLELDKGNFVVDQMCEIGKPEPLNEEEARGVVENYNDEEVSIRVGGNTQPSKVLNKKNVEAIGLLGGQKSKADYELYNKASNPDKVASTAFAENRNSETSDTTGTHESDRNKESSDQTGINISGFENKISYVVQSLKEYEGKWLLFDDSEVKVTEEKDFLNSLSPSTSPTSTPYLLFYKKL
# Sequence of Cytochrome P450 2C19 (Homo sapiens) (P33261 whole entry, looked up): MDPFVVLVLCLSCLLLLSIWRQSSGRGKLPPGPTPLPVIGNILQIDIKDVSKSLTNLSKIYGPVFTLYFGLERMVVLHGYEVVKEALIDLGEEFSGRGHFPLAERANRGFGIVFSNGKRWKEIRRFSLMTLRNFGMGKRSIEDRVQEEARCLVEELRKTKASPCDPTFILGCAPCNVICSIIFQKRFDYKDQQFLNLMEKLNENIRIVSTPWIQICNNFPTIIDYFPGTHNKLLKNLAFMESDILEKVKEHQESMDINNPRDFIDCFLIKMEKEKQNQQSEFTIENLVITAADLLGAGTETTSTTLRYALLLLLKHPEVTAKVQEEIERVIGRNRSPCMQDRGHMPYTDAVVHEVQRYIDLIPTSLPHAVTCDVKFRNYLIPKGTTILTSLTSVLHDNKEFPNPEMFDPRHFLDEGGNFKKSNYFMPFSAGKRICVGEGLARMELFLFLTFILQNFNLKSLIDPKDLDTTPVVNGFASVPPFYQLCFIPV
# Sequence of Cytochrome P450 3A4 (Homo sapiens) (P08684 whole entry, looked up): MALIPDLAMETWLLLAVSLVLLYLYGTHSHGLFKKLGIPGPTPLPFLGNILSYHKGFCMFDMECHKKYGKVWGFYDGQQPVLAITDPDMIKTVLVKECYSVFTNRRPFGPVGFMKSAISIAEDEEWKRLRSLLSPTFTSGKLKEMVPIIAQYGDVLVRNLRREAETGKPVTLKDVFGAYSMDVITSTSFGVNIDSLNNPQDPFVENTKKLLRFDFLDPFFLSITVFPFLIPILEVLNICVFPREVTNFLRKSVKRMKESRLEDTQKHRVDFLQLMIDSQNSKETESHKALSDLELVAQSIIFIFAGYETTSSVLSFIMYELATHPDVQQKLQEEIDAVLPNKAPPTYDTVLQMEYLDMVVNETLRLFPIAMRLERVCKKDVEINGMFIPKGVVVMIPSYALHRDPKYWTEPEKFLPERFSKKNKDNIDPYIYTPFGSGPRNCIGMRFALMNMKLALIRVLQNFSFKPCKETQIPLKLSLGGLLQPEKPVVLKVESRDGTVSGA
# Sequence of Glutathione peroxidase 1 (Homo sapiens) (P07203 whole entry, looked up): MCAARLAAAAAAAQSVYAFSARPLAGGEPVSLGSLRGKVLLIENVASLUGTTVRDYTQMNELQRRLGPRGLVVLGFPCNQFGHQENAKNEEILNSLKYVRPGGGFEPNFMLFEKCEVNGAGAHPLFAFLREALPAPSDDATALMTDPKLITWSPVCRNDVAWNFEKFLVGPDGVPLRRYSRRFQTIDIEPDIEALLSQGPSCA
# Sequence of Alpha-galactosidase A (Homo sapiens) (P06280 whole entry, looked up): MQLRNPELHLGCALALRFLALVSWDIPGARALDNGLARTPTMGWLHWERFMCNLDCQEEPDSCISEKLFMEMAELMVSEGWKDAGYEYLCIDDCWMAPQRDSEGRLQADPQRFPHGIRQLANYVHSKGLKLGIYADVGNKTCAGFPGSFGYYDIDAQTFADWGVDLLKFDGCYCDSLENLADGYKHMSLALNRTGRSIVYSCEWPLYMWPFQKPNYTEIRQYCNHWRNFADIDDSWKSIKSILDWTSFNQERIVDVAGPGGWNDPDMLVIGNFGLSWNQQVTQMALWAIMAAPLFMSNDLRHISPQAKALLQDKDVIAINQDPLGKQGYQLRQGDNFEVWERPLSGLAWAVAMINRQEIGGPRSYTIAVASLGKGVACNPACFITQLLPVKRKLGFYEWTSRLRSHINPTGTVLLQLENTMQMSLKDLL
# Sequence of Cytochrome P450 2D6 (Homo sapiens) (P10635 whole entry, looked up): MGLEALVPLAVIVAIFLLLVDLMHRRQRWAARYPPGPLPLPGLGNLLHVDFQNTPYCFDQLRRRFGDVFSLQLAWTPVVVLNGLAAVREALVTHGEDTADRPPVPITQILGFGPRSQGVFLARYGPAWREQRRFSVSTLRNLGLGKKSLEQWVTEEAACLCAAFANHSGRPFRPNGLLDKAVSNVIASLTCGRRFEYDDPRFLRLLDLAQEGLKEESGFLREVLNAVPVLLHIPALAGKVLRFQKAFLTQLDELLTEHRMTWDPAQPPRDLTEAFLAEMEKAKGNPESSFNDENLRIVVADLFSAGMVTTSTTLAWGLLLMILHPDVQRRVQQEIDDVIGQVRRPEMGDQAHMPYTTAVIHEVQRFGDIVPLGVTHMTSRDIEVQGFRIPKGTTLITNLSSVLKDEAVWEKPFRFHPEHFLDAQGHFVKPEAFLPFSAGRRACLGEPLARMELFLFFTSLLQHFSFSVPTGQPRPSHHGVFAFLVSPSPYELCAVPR
# Sequence of Pyruvate kinase PKM (Homo sapiens) (P14618 whole entry, looked up): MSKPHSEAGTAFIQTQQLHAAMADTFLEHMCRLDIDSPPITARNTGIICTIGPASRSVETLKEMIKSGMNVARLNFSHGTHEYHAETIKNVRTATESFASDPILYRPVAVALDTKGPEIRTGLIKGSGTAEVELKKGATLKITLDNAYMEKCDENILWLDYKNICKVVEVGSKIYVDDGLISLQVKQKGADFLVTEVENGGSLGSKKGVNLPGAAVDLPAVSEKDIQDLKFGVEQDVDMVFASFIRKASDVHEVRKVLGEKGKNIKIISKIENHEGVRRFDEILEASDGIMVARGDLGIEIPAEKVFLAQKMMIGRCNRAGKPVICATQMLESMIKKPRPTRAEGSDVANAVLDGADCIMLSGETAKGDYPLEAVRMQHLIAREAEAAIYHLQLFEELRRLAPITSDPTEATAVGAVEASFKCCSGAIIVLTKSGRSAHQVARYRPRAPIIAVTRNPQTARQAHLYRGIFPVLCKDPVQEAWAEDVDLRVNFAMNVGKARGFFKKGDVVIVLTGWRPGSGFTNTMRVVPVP
smiles,measurement,setting,value
NCCCCCCNS(=O)(=O)c1cccc2ccccc12,Potency,[1],6.31 µM (active)
same,Potency,[2],inactive
C[N+]1(C)CCc2cc3c(cc2[C@@H]1[C@@H]1C(=O)Oc2c1ccc1c2OCO1)OCO3,Potency,[3],inactive and 1.26 µM (active)
same,Potency,[4],inactive
same,Potency,[2],inactive
COc1ccc2c(c1)CCC1[C@@H]2CCC2(C)[C@@H](NCCCCCCN3C(=O)C=CC3=O)CC[C@@H]12 (some centres undefined),Potency,[4],inactive
CC[N+](CC)(CC)CCOc1ccc(/C=C\c2ccccc2)cc1,Potency,[3],31.6 µM (active)
same,Potency,[4],inactive
same,Potency,[5],inactive
CC(=O)O[C@H](CC(=O)O)C[N+](C)(C)C,Potency,[5],inactive
CNc1cc2c(Nc3cccc(Br)c3)ncnc2cn1,Potency,[6],14.6 µM (active)
same,Potency,[7],inactive
CCCCC/C=C\C/C=C\C/C=C\C/C=C\CCCC(=O)O,Potency,[2],inactive
COC(=O)C1=C(C)NC(C)=C([N+](=O)[O-])[C@H]1c1ccccc1C(F)(F)F,"activity change, negative = inhibition",[8],-27.8% (inactive)
same,"activity change, negative = inhibition",[9],-15.3% (inactive)
same,"activity, negative = inhibition",[10],13.2% (inactive)
same,Potency,[4],inactive
same,outcome,[11],inactive
same,Potency,[1],12.6 µM (active)
same,Potency,[2],inactive
same,Potency,[12],inactive
same,Potency,[13],1.26 µM (active) and 158 nM (active)
same,Potency,[14],inactive
same,outcome,[15],inactive
same,outcome,[16],inactive
same,outcome,[17],inactive
COc1ccc2c(c1)c(CC(=O)N1CCOCC1)c(C)n2C(=O)c1ccc(Cl)cc1,"activity change, negative = inhibition",[8],-8.4% (inactive)
same,Potency,[3],12.6 µM (active) and 25.1 µM (active)
same,"activity change, negative = inhibition",[9],2.03% (inactive)
same,"activity, negative = inhibition",[10],-6.17% (inactive)
same,Potency,[4],inactive
same,outcome,[11],inactive
same,Potency,[1],5.01 µM (active)
same,Potency,[2],inactive
same,Potency,[12],inactive
same,Potency,[13],inactive
same,Potency,[14],inactive
same,outcome,[15],inactive
same,outcome,[16],inactive
same,outcome,[17],inactive
CCOC(=O)C1CSC(Cc2ccc(OCc3ccc([N+](=O)[O-])cc3)cc2)N1 (centres undefined),Potency,[1],15.8 µM (active)
same,Potency,[2],inactive
CCCCCCCCCCC(O)C1C=CC2C(=O)N(c3ccccc3)C(=O)C2N1Nc1ccc([N+](=O)[O-])cc1 (centres undefined),Potency,[7],inactive
C/C=C1\C2C=C(C)CC1(N)c1ccc(=O)[nH]c1C2 (centres undefined),Potency,[5],inactive
NS(=O)(=O)c1cccc(N=Cc2c(O)[nH]c3ccccc23)c1,Potency,[7],inactive
Cc1cc([C@](C)(N)C(=O)O)ccc1P(=O)(O)O,Potency,[5],inactive
CN(C)c1ccc(Nc2c3ccc(NC(=O)CCN4CCCC4)cc3nc3cc(NC(=O)CCN4CCCC4)ccc23)cc1,Potency,[7],inactive
OC(CN1CCNCC1)Cn1c2ccc(Br)cc2c2cc(Br)ccc21 (centres undefined),Potency,[2],inactive
O=C(c1ccc(-c2ccc(Cl)cc2)o1)N(Cc1ccccn1)c1ccc(N2CCNCC2)cc1,Potency,[6],13 µM (active)
same,Potency,[7],inactive
COc1ccc2[nH]c(C(=O)c3ccccc3)cc2c1,Potency,[3],0.1 µM (active)
CCCCN1CCC[C@@H]1CNC(=O)c1cc(C#N)c2ccccc2c1OC,Potency,[4],inactive
same,Potency,[5],inactive
N=C(C[C@@H](O)COc1ccccc1-c1ccccc1)N1CCCCC1,Potency,[5],inactive
